Results from ChEMBL document CHEMBL4513216, “Probing the Open Global Health Chemical Diversity Library for Multistage-Active Starting Points for Next-Generation Antimalarials” (ACS Infect Dis, 2020).
Screen size: about 68,000 compounds; about 2,700 (4%) showed an effect of 50% or more. This excerpt belongs to a sample that is enriched for strong results.

tested on: Plasmodium berghei; assay: Screen against P. berghei liver stage (PbLuc), transformed with Luciferase, at 2uM; assay type: functional, HepG2; details: tested at 2 uM

SMILES | INHIBITION [%]
Cc1nccn1CC1CCCN1S(=O)(=O)Cc1ccon1 (centres undefined) | 60.31
CCN(CC)[C@@H]1CN(S(=O)(=O)c2cn(C)cn2)[C@@H]2CCCO[C@H]12 | 20.21
Fc1ccc2[nH]c(C3CCCN3Cc3c[nH]cn3)nc2c1 (centres undefined) | 19.59
Cc1cccc(C(=O)N2CCc3c(CN(C)C)nn(C)c3C2)n1 | -27.08
Cc1cc(CN(C)C(=O)c2ccc(F)c(C(F)(F)F)c2)no1 | 46.52
CCC(C)c1noc(C2CCN(C(=O)c3cccnc3)CC2)n1 (centres undefined) | -59.73
COc1ccc(C(=O)N2CC[C@@H]3[C@H](CC2)N(C)CCS3(=O)=O)cc1 | -17.39
Cc1cc(-c2ccc(C(C)N3CCOCC3)cc2)cnc1N (centres undefined) | -38.09
CC(C)NC(=O)N1CCC2(CC(C(=O)NCc3cccnc3)=NO2)C1 (centres undefined) | -7.01
Cc1cccc(C(C(=O)NCCCc2nnc3ccccn23)N(C)C)c1 (centres undefined) | -0.59
CC(C)NC(=O)CCNC(=O)c1cc(F)ccc1NS(C)(=O)=O | -84.03
CNC(=O)c1cccc(NC(=O)Cn2nc(-c3cccs3)oc2=O)c1 | 17.39
C=C(C)CN(Cc1cccc(O)c1)C1CCC(O)CC1 (centres undefined) | 6.55
Cc1nc(C2CCCN(C(=O)c3cnn(C4CCCCC4)c3)C2)no1 (centres undefined) | -31.72
O=C(NCCCN1CCOCC1)c1ccn(COc2ccc(F)cc2)n1 | 58.42
Cn1cc(CN(C(=O)c2ccc(O)c(Cl)c2)C2CC2)cn1 | -33.15
CO[C@H]1CCN(S(=O)(=O)c2cn(C)cn2)[C@H]1Cc1ccccc1 | 74.27
CCOc1ncnc2c1CCN(S(=O)(=O)CC)CC2 | 8.41
CCn1cc(S(=O)(=O)N2CCC3(CCCN(CC4CCC4)C3=O)C2)cn1 (centres undefined) | 13.58
CN(C)CCN1CCO[C@@H]2CN(C(=O)Cc3ccsc3)CC[C@@H]2C1 | -19.51
O=C(CC1CCN(c2cccnn2)CC1)NCCO | 68.96
Cc1oncc1C(=O)N1CC[C@H]2[C@H]1CCN2S(C)(=O)=O | 15.36
c1ccc(CN2CC[C@]3(C[C@@H](Oc4ccccn4)CO3)C2)nc1 | 8.1
O=C(CC1COCCN1C(=O)c1cscn1)c1ccccc1 (centres undefined) | 5.43
CC(C)c1nc2c(n1C)CCN(CC(=O)Nc1nncs1)C2 | 60.09
CN(C)C(=O)NCC(=O)N1CCCC2(CCC(=O)N(CC3CC3)C2)C1 (centres undefined) | 40.61

SMILES | INHIBITION [%]
CCOCC(=O)N1C[C@@H]2COC[C@H](c3nc(C)no3)[C@@H]2C1 | 64.16
Cc1nc(C(C)C)ncc1C(=O)N1CCCC(N2CCCC2)C1 (centres undefined) | 11.44
Cc1nc2c(c(N3CCCC(OCc4ccccn4)C3)n1)CCNCC2 (centres undefined) | 20.71
O=C(NCCN1CCOCC1)C1=NOC2(CCN(Cc3nccs3)C2)C1 (centres undefined) | 50.9
Cc1noc(C)c1S(=O)(=O)NC(=O)COc1ccc(C(C)C)cc1 | 19.71
CCOc1ccc(Cl)c(C(=O)NCc2ccc(C(=O)NC)cc2)n1 | 23.92
c1ccc(CCCN2CCN(CCn3cncn3)CC2)cc1 | 76.6
O=C1O[C@@H]2CN(c3ncccn3)C[C@@H]2N1CCCc1ccc(F)cc1 | 17.48
Cc1ccc(CN2CCC[C@@H]3CN(C(=O)c4ccco4)C[C@@H]32)o1 | 50.17
CC(=O)N(C)c1nc(CN2CCN(c3nccs3)CC2)cs1 | -20.95
CC(=O)NCC1CCC2(CCN(c3ncc(C(C)=O)c(C)n3)CC2)O1 (centres undefined) | 11.37
Cc1n[nH]c(C)c1NC(=O)CN1CCCC1c1noc(C(C)C)n1 (centres undefined) | 15.28
O=C(C1CC(=O)N(c2ccccc2Br)C1)N1CCCCCC1 (centres undefined) | 57.51
CC1(C)CN(CC(F)(F)F)CCN1CC(=O)NC1CCCC1 | 37.42
CCN1CCCC(NC(=O)c2ccc(C)[nH]c2=O)C1 (centres undefined) | -53.67
CN1CC2(CCN(C(=O)c3ccc4c(=O)n(C)cnc4c3)CC2)CC1=O | -7.68
O=C(NCCOc1ccccc1)NCC(O)c1cccs1 (centres undefined) | -85.29
Cc1cc(C(=O)Nc2cc(C3CC3)n[nH]2)c2c(C)nn(C)c2n1 | 40.99
Cc1cnn(C2CN(CC(=O)N(C)Cc3cccs3)C2)c1 | 7.67
O=C1CN(c2ccc(CNC(=O)Nc3nccs3)cc2)CCN1 | 29.4
O=C(NCC1CCOC1)c1cc(-c2ccc(Cl)cc2)n[nH]1 (centres undefined) | 61.07
Cc1cc(C)n(NC(=O)c2ccc(Cl)cc2Cl)c(=O)c1 | -3.05
CCc1ncncc1C(=O)N1CCCC(n2nc(C)nc2C)C1 (centres undefined) | -26.85
NC(=O)CN1CCCCC1c1nc(N)ncc1-c1cccc(F)c1 (centres undefined) | 18.64
CC(C)N(C)CCC(=O)N1CCCC(c2ccc(C(=O)O)cc2)C1 (centres undefined) | -1.98
CCc1nc(N2CCCC(O)(CO)CC2)ncc1C (centres undefined) | 32.1

SMILES | INHIBITION [%]
O=C1CC(c2ccc(C(=O)O)cc2)c2ncn(-c3cccc(Cl)c3)c2N1 (centres undefined) | 53.61
CN1CCN(c2ccc(F)cc2NC(=O)NCC[S+](C)[O-])CC1 (centres undefined) | 17.98
Cc1cccc(C(=O)N2CCCCC2c2nc3cc(F)ccc3[nH]2)n1 (centres undefined) | 65.04
Cc1nccn1C1CCCN(C(=O)c2ccc3c(c2)nnn3C)C1 (centres undefined) | 1.61
COc1ccnc(N2CCN(CC(=O)N3CCC(C)CC3)CC2)n1 | 39.72
COCc1nnc(-c2cccc(C(=O)N(C)CC(C)(C)C)c2)o1 | 62.51
O=C(NC1CCS(=O)(=O)c2ccccc21)c1sccc1C1CC1 (centres undefined) | -10.14
O=C(CSc1ccc2c(c1)OCCO2)NS(=O)(=O)c1cccnc1 | 16.95
Cc1nn2cnnc2c(C)c1CCC(=O)Nc1nc2c(s1)CCC2 | -4.37
CC(=O)N1CCC(N2CCOC(CC3CCCCC3)C2)CC1 (centres undefined) | 56.69
CCOC(=O)CC(c1ccc(OC)cc1)c1c(O)n[nH]c1C (centres undefined) | -43.9
CS(=O)(=O)NCc1cnc2n1CCN(Cc1cccnc1)CC2 | 8.36
Cc1ccc(F)cc1S(=O)(=O)NCc1cccc(C(=O)N2CCCC2)c1 | 33.8
O=C([C@H]1COC[C@H]2CN(C3CCCC3)C[C@H]21)N1CCCO1 | 0.13
Cc1ccc(C(=O)CCC(=O)N2CCC(c3nncn3C)CC2)cc1 | 54.85
Cc1cc(C2CCCCN2C(=O)CN2C(=O)OC(C)(C)C2=O)no1 (centres undefined) | 13.51
Cc1cc(C)c(CNC(=O)NCCOc2ccc3c(c2)CCC3)c(=O)[nH]1 | 14.11
COCCC1COC2(CCN(C(=O)c3ccccc3)CC2)C1 (centres undefined) | -40.63
CCc1nnc(NC(=O)c2c3c(nn2C2CCS(=O)(=O)C2)CCC3)s1 (centres undefined) | 58.53
O=C(NCc1ccncc1)N(Cc1ccccc1F)C1CC1 | 14.83
CCC(CO)N(Cc1ccco1)C(=O)c1ccccc1NC (centres undefined) | 4.57
CCOCc1nc2c(c(NCCNC(C)=O)n1)CCN(C(C)=O)CC2 | 18.28
Cc1cccc(N2CCC3(CCCN3Cc3cnn(C)c3C)CC2)n1 | 11.33
CCNc1cc2c(nn1)CCN(C(=O)c1ccc3c(c1)OCO3)C2 | -17.37
Cc1cc(C)n(C2CN(CC(O)COc3ccc(F)cc3)C2)n1 (centres undefined) | 12.31
CCn1nc(C)c2c1cnn2CCNS(=O)(=O)Cc1ccccc1 | 16.97

SMILES | INHIBITION [%]
CCCNC(=O)CN1CCOC(c2ccc(Br)cc2)C1 (centres undefined) | 15.82
CC(NCc1ccc(-c2ccc(F)cc2)o1)c1nnc2n1CCC2 (centres undefined) | -40.26
O=C1NCC(C(=O)Nc2ncc(Cc3cccc(F)c3)s2)N1 (centres undefined) | 3.06
Cc1nn(C)c(Cl)c1CNCc1ccc(OCC(N)=O)cc1 | -5.1
CC(C)(C)n1ncc(NCC(O)c2ccccc2C(F)(F)F)c(Cl)c1=O (centres undefined) | 6.26
Cn1ccnc1-c1nc(N2CCCCC2)ncc1-c1ccccc1F | -29.24
CC1(c2ccc(Br)cc2)CC(=O)N(CCC(N)=O)C1=O (centres undefined) | -10
Cc1ccccc1-c1ncc(CNCc2csc(C(C)C)n2)s1 | -17.01
Cc1ccc(C(=O)N2CCOCC2)cc1NCc1ccsc1 | 21.24
CCc1n[nH]c(C2CN(C(=O)Cc3ccc(C)nc3)CCO2)n1 (centres undefined) | 36.48
Cc1cc(C)cc(OCC(=O)N2CCCN(CC(N)=O)CC2)c1 | -28.76
Cc1nnc(SCCCNc2cc(C3CC3)ncn2)s1 | 60.35
CNc1cc(C2CN(C(=O)c3cscn3)CCO2)nc(C)n1 (centres undefined) | 26.69
COCC[C@]1(O)CCN(Cc2nc(C)cs2)C[C@H]1C | -9.15
COc1ncccc1NC(=O)N(Cc1ccc(C)o1)C1CC1 | 51.21
Cc1cc(C)cc(NC(=O)N(CCC#N)CCCN(C)C)c1 | 53.81
CC(C)N(Cc1ccccn1)C(=O)CCOc1cccc(F)c1 | 5.43
COc1cc2c(cc1-c1nc3c(cnn3C(C)C(C)C)[nH]1)OCO2 (centres undefined) | 7.67
CCN(CCO)C[C@@H]1CN(c2cc(C(F)(F)F)cc(C)n2)C[C@@H]1CO | 14.59
CN(Cc1ccc(Cl)c(Cl)c1)C(=O)CNC(N)=O | 32.81
O=C(Cc1cccs1)NCC1(O)CCSC1 (centres undefined) | -2.22
Cc1noc(C(C)C)c1C(=O)NCc1ccc(N(C)C)c(F)c1 | -9.17
CCN(Cc1nonc1C)C(=O)c1cc(C(F)(F)F)nn1C | -12.5
COc1ccc(C(C)NCc2nnc(C)s2)cc1F (centres undefined) | 52.98
O=C1CC[C@@H]2[C@@H](CCN2C(=O)c2ccsc2)N1Cc1ccncc1 | 37.48
O=C(Cc1cccc(F)c1)NCCNCC1CNc2ccnn2C1 (centres undefined) | -7.45
